Results reported in the supplement of paper PMC4683952.
Counter-ions that a name gives are not always drawn. Screen size: about 1,200 compounds; about 50 (4%) showed activity. No stated cut-off is given here; in the data, all actives reach 1.3 or more but so do some inactives. The list comes from a sample in which actives are over-represented; it also holds similar structures and randomly drawn compounds.

Each molecule was assayed on Lgr5 (MarsCy1-Lgr5-EGFP, U2OS) (assay: cell-surface Lgr5 expression (SCi1 fluorescence, background-subtracted) relative to WT DMSO (fold of DMSO control); higher = more Lgr5 at the plasma membrane, active = hit call of the paper). Conditions: U2OS MarsCy1-Lgr5-EGFP stable; treatment time: overnight; 16 µM; library: Johns Hopkins Clinical Compound Library.

cell-surface Lgr5 expression, inactive:
NC(CCC(=O)O)C(=O)O (racemic) [DL-Glutamic acid monohydrate] 0.692
NC(=O)N[C@@H](CCC(=O)O)C(=O)O [Carglumic acid (N-Carbamyl-L-Glutamic Acid)] 1.08
OCc1ccccc1O[C@@H]1O[C@H](CO)[C@@H](O)[C@H](O)[C@H]1O [Salicin] 1.17
c1ccc(CN(CC2=NCCN2)c2ccccc2)cc1 [Antazoline] 1.21
c1ccc(CN(CC2=NCCN2)c2ccccc2)cc1 [Antazoline phosphate salt] 1.28
O=C1OC(c2ccc(O)cc2)(c2ccc(O[C@@H]3O[C@H](C(=O)O)[C@@H](O)[C@H](O)[C@H]3O)cc2)c2ccccc21 (stereo partly drawn) [Phenolphthalein beta-D-glucuronide sodium salt] 1
NCCC[C@H](N)C(=O)O [L-Ornithine] 0.718
[K+].[OH-] [Potassium hydroxide] 1.11
CN1C(CCl)Nc2cc(Cl)c(S(N)(=O)=O)cc2S1(=O)=O (stereo unspecified) [Methyclothiazide] 0.905
C=CCSCC1Nc2cc(Cl)c(S(N)(=O)=O)cc2S(=O)(=O)N1 (stereo unspecified) [Althiazide] 1.27
CC(C)(C)NCC(O)c1ccc(O)c(CO)c1 (stereo unspecified) [Albuterol (Salbutamol)] 1.22
CNC[C@H](O)c1cccc(O)c1 [L-Phenylephrine hydrochloride] 0.598
CCC(C)C(C(=O)OCC[N+](C)(CC)CC)c1ccccc1 (stereo unspecified) [Valethamate bromide] 1.1
CCN(CC)C(=S)S [Ditiocarb (Diethyldithiocarbamic acid sodium, thiocarb)] 1.05
CCN(CC)Cc1cc(Nc2ccnc3cc(Cl)ccc23)ccc1O [Amodiaquin] 1.47
CCN(CC)CCCC(C)Nc1ccnc2cc(Cl)ccc12 (stereo unspecified) [Chloroquine diphosphate salt] 1.53
CN(CCO)CC(O)Cn1cnc2c1c(=O)n(C)c(=O)n2C (stereo unspecified) [Xanthinol niacinate (Xanthinol Nicotinate)] 1.05
O=Cc1cc(Br)cc(Br)c1O [3,5-Dibromosalicylaldehyde] 1.17
CNCCCC1c2ccccc2C=Cc2ccccc21 [Protriptyline] 0.38
CNCCCN1c2ccccc2CCc2ccccc21 [Desipramine] 1
COc1cc(C2Oc3cc([C@H]4Oc5cc(O)cc(O)c5C(=O)[C@@H]4O)ccc3OC2CO)ccc1O (stereo partly specified) [Silibinin (Silybin)] 1.23
COc1cc(C2Oc3cc([C@H]4Oc5cc(O)cc(O)c5C(=O)[C@@H]4O)ccc3OC2CO)ccc1O (stereo partly specified) [Silibinin] 1.08
Oc1c(Cl)cc(Cl)c2cccnc12 [Chloroxine (5,7-Dichloro-8-hydroxyquinoline)] 0.97
Cc1c(N(C)C)c(=O)n(-c2ccccc2)n1C [Aminopyrine (4 Dimethylamino antipyrene)] 0.932
Cc1c(N(C)C)c(=O)n(-c2ccccc2)n1C [Aminopyrine (4-Dimethylamino-antipyrine)] 1.14
Cc1cc(OS(=O)(=O)O)c2ccccc2c1OS(=O)(=O)O [Menadiol disulfate disodium salt trihydrate] 0.856
O=C(O)c1cc(S(=O)(=O)O)ccc1O [Sulfosalicylic acid (5-Sulfosalicylic acid dihydrate)] 1.11
CCC(NC(C)C)C(O)c1ccc(O)c(O)c1 (stereo unspecified) [Isoetharine mesylate] 1.19
NC[C@H](O)c1ccc(O)c(O)c1 [Norepinephrine] 1.26
CNC[C@H](O)c1ccc(O)c(O)c1 [Epinephrine] 1.57
Cc1ncc(CO)c(CN)c1O [Pyridoxamine dihydrochloride] 0.999
Cc1ncc(CO)c(CN)c1O [Pyridoxamine, Dihydrochloride] 1.02
CCCCc1nc(Cl)c(CO)n1Cc1ccc(-c2ccccc2-c2nnn[nH]2)cc1 [Losartan] 0.915
C[C@@H]1[C@H](O)[C@@H](C)/C=C/C=C/C=C/C=C/C=C/C=C/C=C/[C@H](O[C@@H]2O[C@H](C)[C@@H](O)[C@H](N)[C@@H]2O)C[C@@H]2O[C@](O)(C[C@@H](O)C[C@@H](O)[C@H](O)CC[C@@H](O)C[C@@H](O)CC(=O)O[C@H]1C)C[C@H](O)[C@H]2C(=O)O [Amphotericin B] 0.802
C[C@@H]1CCC[C@H](C)N1NC(=O)c1ccc(Cl)c(S(N)(=O)=O)c1 [Clopamide] 1.3
CC(=O)O[C@]1(C(C)=O)CC[C@H]2[C@@H]3C=C(Cl)C4=CC(=O)[C@@H]5C[C@@H]5[C@]4(C)[C@H]3CC[C@@]21C [Cyproterone acetate] 1.25
CC(=O)O[C@]1(C(C)=O)CC[C@H]2[C@@H]3C[C@H](C)C4=CC(=O)CC[C@]4(C)[C@H]3CC[C@@]21C [Medroxyprogesterone acetate] 1.2
CC(=O)OCC(=O)[C@@]12OC(C)(C)O[C@@H]1C[C@H]1[C@@H]3CCC4=CC(=O)C=C[C@]4(C)[C@@]3(F)[C@@H](O)C[C@@]12C [Triamcinolone acetonide acetate] 1.26
CCCC(=O)O[C@]1(C(=O)CCl)[C@H](C)C[C@@H]2[C@@H]3CCC4=CC(=O)C=C[C@]4(C)[C@]3(F)C(=O)C[C@@]21C [Clobetasone butyrate] 1

cell-surface Lgr5 expression, active:
C=CC(N)CCC(=O)O (stereo unspecified) [Vigabatrin] 1.52
CC(C)COCC(CN(Cc1ccccc1)c1ccccc1)N1CCCC1 (stereo unspecified) [Bepridil] 1.31
Nc1c(Br)cc(Br)cc1CN[C@H]1CC[C@H](O)CC1 [Ambroxol hydrochloride] 1.54
NS(=O)(=O)c1cc2c(cc1Cl)NC(C(Cl)Cl)NS2(=O)=O (stereo unspecified) [Trichlormethiazide] 1.44
CNCC(O)c1ccc(OC(=O)C(C)(C)C)c(OC(=O)C(C)(C)C)c1 (stereo unspecified) [Dipivefrin HCl] 1.42
O=C(OCC(O)CO)c1ccccc1Nc1ccnc2cc(Cl)ccc12 (stereo unspecified) [Glafenine] 1.63
CNCCCC12CCC(c3ccccc31)c1ccccc12 [Maprotiline] 1.32
NC[C@H](O)c1ccc(O)c(O)c1 [Arterenol (Norepinephrine)] 1.3
CC(=O)OCC(=O)[C@@]1(OC(C)=O)[C@@H](C)C[C@H]2[C@@H]3C[C@H](F)C4=CC(=O)C=C[C@]4(C)[C@@]3(F)[C@@H](O)C[C@@]21C [Diflorasone diacetate] 1.67
CC(=O)O[C@]1(C(C)=O)CC[C@H]2[C@@H]3C[C@H](C)C4=CC(=O)C=C[C@]4(C)[C@@]3(F)[C@@H](O)C[C@@]21C [Fluorometholone acetate] 1.31
CCCC(=O)O[C@]1(C(=O)COC(C)=O)CC[C@H]2[C@@H]3C[C@H](F)C4=CC(=O)C=C[C@]4(C)[C@@]3(F)[C@@H](O)C[C@@]21C 1.57
CC(=O)OCC(=O)[C@@]12OC(C)(C)O[C@@H]1C[C@H]1[C@@H]3C[C@H](F)C4=CC(=O)C=C[C@]4(C)[C@@]3(F)[C@@H](O)C[C@@]12C [Fluocinolone acetonide 21-acetate] 1.6
